Measured values: PubChem BioAssay AID1159580 (chemical genetic matrix, 2015)
Among all 5,500 compounds or so, about 2,000 (36%) were called active. Inconclusive results (about 18%) are left out. Rule as the data show it: active = normalized growth mostly below about 0.91 (no sharp cut-off); inconclusive = no clear call, values can overlap the other calls; inactive = mostly above about 0.92. The list shows a part of the results.

Assay: chemical genetic growth profiling, strain panel (AID 1159580);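 also: tested at 20 µM; growth read once vehicle control cultures reached saturation at 30 °C; 1 = growth at the plate median or of vehicle wells; lower values mean less growth of the strain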
Settings: growth OD

Measured: normalized growth

C[C@@H]1CC[C@H]2C(C)(C)C3CC12CC[C@@]3(C)O (some centres not stated)
inactive: S. cerevisiae deletion strains, locus YJR066W, strain TOR1, active compounds read low 0.975 | S. cerevisiae deletion strains, locus YKL009W, strain mrt4, active compounds read low 0.893 | S. cerevisiae deletion strains, locus YKL068W, active compounds read low 1.01 | S. cerevisiae deletion strains, locus YKL085W, strain MDH1 (second series), active compounds read low 0.961 | S. cerevisiae deletion strains, locus YKL085W, strain MDH1, active compounds read low 0.961 | S. cerevisiae deletion strains, locus YKL190W, strain CNB1, active compounds read low 1.01 | S. cerevisiae deletion strains, locus YKR001C, strain vps1, active compounds read low 0.933 | S. cerevisiae deletion strains, locus YKR026C, strain gcn3, active compounds read low 0.994 | S. cerevisiae deletion strains, locus YKR091W, strain srl3, active compounds read low 0.934 | S. cerevisiae deletion strains, locus YLL001W, strain dnm1, active compounds read low 0.949 | S. cerevisiae deletion strains, locus YLR039C, strain RIC1, active compounds read low 0.849 | S. cerevisiae deletion strains, locus YLR058C, strain SHM2, active compounds read low 1 | S. cerevisiae deletion strains, locus YLR102C, strain apc9, active compounds read low 0.989 | S. cerevisiae deletion strains, locus YLR113W, strain HOG1, active compounds read low 0.968 | S. cerevisiae deletion strains, locus YLR262C, strain YPT6, active compounds read low 0.841 | S. cerevisiae deletion strains, locus YLR268W, strain sec22, active compounds read low 0.961 | S. cerevisiae deletion strains, locus YLR342W, strain FKS1 (second series), active compounds read low 0.886 | S. cerevisiae deletion strains, locus YLR370C, strain arc18, active compounds read low 0.92 | S. cerevisiae deletion strains, locus YLR371W, strain rom2, active compounds read low 0.915 | S. cerevisiae deletion strains, locus YLR384C, strain iki3, active compounds read low 0.988 | S. cerevisiae deletion strains, locus YML016C, strain PPZ1, active compounds read low 1.01 | S. cerevisiae deletion strains, locus YML032C, strain rad52, active compounds read low 0.917 | S. cerevisiae deletion strains, locus YML124C, strain tub3, active compounds read low 0.99 | S. cerevisiae deletion strains, locus YMR078C, strain ctf18, active compounds read low 0.998 | S. cerevisiae deletion strains, locus YMR129W, active compounds read low 1.01 | S. cerevisiae deletion strains, locus YMR223W, strain ubp8, active compounds read low 0.952 | S. cerevisiae deletion strains, locus YMR307W, strain GAS1, active compounds read low 0.707 | S. cerevisiae deletion strains, locus YNL067W, strain RPL9B, active compounds read low 0.987 | S. cerevisiae deletion strains, locus YNL183C, strain NPR1, active compounds read low 0.976 | S. cerevisiae deletion strains, locus YNL250W, strain rad50, active compounds read low 0.956 | S. cerevisiae deletion strains, locus YNL271C, strain bni1, active compounds read low 0.938 | S. cerevisiae deletion strains, locus YNL307C, strain MCK1, active compounds read low 0.977 | S. cerevisiae deletion strains, locus YNL322C, strain KRE1 (second series), active compounds read low 0.971 | S. cerevisiae deletion strains, locus YNR049C, strain mso1, active compounds read low 1 | S. cerevisiae deletion strains, locus YOL006C, strain TOP1, active compounds read low 0.982 | S. cerevisiae deletion strains, locus YOL012C, strain htz1 0.706 | S. cerevisiae deletion strains, locus YOL147C, strain pex11, active compounds read low 0.965 | S. cerevisiae deletion strains, locus YOR061W, strain CKA2, active compounds read low 0.958 | S. cerevisiae deletion strains, locus YOR069W, strain VPS5, active compounds read low 0.998 | S. cerevisiae deletion strains, locus YOR080W, strain dia2, active compounds read low 0.967 | S. cerevisiae deletion strains, locus YOR136W, strain idh2, active compounds read low 0.959 | S. cerevisiae deletion strains, locus YOR144C, strain elg1, active compounds read low 0.972 | S. cerevisiae deletion strains, locus YOR184W, strain ser1, active compounds read low 0.9 | S. cerevisiae deletion strains, locus YOR231W, strain MKK1, active compounds read low 0.986 | S. cerevisiae deletion strains, locus YOR316C, strain cot1, active compounds read low 0.987 | S. cerevisiae deletion strains, locus YPL240C, strain hsp82, active compounds read low 0.952 | S. cerevisiae deletion strains, locus YPL241C, strain CIN2, active compounds read low 1.02 | S. cerevisiae deletion strains, locus YPL256C, strain CLN2, active compounds read low 0.969 | S. cerevisiae deletion strains, locus YPR119W, strain clb2, active compounds read low 1 | S. cerevisiae deletion strains, locus YPR141C, strain kar3, active compounds read low 0.991 | S. cerevisiae deletion strains, locus YPR163C, strain tif3, active compounds read low 0.993 | S. cerevisiae deletion strains, locus YPR167C, strain met16, active compounds read low 0.981 | S. cerevisiae deletion strains, strain wtn01, active compounds read low 0.926 | S. cerevisiae strains, strain wild type, active compounds read low 0.965
active: S. cerevisiae deletion strains, locus YKL160W, strain elf1, active compounds read low 0.813 | S. cerevisiae deletion strains, locus YLL026W, active compounds read low 0.747 | S. cerevisiae deletion strains, locus YLL041C, strain sdh2, active compounds read low 0.926 | S. cerevisiae deletion strains, locus YLR027C, strain aat2, active compounds read low 0.781 | S. cerevisiae deletion strains, locus YLR221C, strain rsa3, active compounds read low 0.745 | S. cerevisiae deletion strains, locus YLR258W, strain gsy2, active compounds read low 0.831 | S. cerevisiae deletion strains, locus YLR262C, strain YPT6 (second series), active compounds read low 0.549 | S. cerevisiae deletion strains, locus YLR320W, strain mms22, active compounds read low 0.628 | S. cerevisiae deletion strains, locus YLR330W, strain CHS5, active compounds read low 0.876 | S. cerevisiae deletion strains, locus YLR342W, strain FKS1, active compounds read low 0.861 | S. cerevisiae deletion strains, locus YLR357W, strain rsc2, active compounds read low 0.754 | S. cerevisiae deletion strains, locus YLR418C, strain cdc73, active compounds read low 0.824 | S. cerevisiae deletion strains, locus YML120C, strain ndi1, active compounds read low 0.786 | S. cerevisiae deletion strains, locus YMR058W, strain fet3, active compounds read low 0.891 | S. cerevisiae deletion strains, locus YMR125W, strain sto1, active compounds read low 0.83 | S. cerevisiae deletion strains, locus YMR205C, strain PFK2, active compounds read low 0.697 | S. cerevisiae deletion strains, locus YMR231W, strain pep5, active compounds read low 0.878 | S. cerevisiae deletion strains, locus YNL071W, strain lat1, active compounds read low 0.616 | S. cerevisiae deletion strains, locus YNL209W, strain ssb2, active compounds read low 0.869 | S. cerevisiae deletion strains, locus YNL233W, strain BNI4, active compounds read low 0.83 | S. cerevisiae deletion strains, locus YNL248C, strain rpa49, active compounds read low 0.879 | S. cerevisiae deletion strains, locus YNL298W, strain CLA4, active compounds read low 0.884 | S. cerevisiae deletion strains, locus YNR052C, strain pop2, active compounds read low 0.865 | S. cerevisiae deletion strains, locus YOR001W, strain rrp6, active compounds read low 0.81 | S. cerevisiae deletion strains, locus YOR070C, strain gyp1, active compounds read low 0.813 | S. cerevisiae deletion strains, locus YOR083W, strain WHI5, active compounds read low 0.743 | S. cerevisiae deletion strains, locus YOR106W, strain vam3, active compounds read low 0.713 | S. cerevisiae deletion strains, locus YOR265W, strain rbl2, active compounds read low 0.916 | S. cerevisiae deletion strains, locus YOR270C, strain vph1, active compounds read low 0.618 | S. cerevisiae deletion strains, locus YOR290C, strain snf2, active compounds read low 0.784 | S. cerevisiae deletion strains, locus YPL051W, strain arl3, active compounds read low 0.707 | S. cerevisiae deletion strains, locus YPL078C, strain atp4, active compounds read low 0.837 | S. cerevisiae deletion strains, locus YPL106C, strain sse1, active compounds read low 0.654
